The values that follow come from PubChem BioAssay (EPA / NIEHS).

Assay [1] is described as follows: ATG_M_19_TRANS: Attagene TRANS-FACTORIAL HepG2 Assay for M19 Transcription Factor (Internal Marker) (AID 2282974). Particulars: HepG2 Attagene TRANS-FACTORIAL M19 internal marker reporter. The gist of the method:
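Fluorescence of 6-FAM-labelled reporter cDNA fragments, separated by capillary electrophoresis, served as the readout. These derived from HepG2 cells carrying transfected GAL4-UAS reporter units after 24 h dosing, with DMSO as negative control.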

In assay [2] the target is Oxysterols receptor LXR-alpha (Homo sapiens) (UniProt Q13133). The assay can be described thus: ATG_LXRa_TRANS: Attagene TRANS-FACTORIAL HepG2 Assay for human Liver X Receptor alpha (LXRa) (AID 2282980). Particulars: HepG2 Attagene TRANS reporter, LXRa transactivation. The gist of the method:
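HepG2 cells transiently transfected with GAL4-UAS reporter units for chimeric NR-Gal4 proteins, exposed to chemicals for 24 h. Reporter mRNA quantified by RT-PCR and capillary electrophoresis; gain of signal fitted relative to DMSO.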

Assay [3] concerns the target Nuclear receptor subfamily 4 group A member 2 (Homo sapiens) (UniProt P43354). Briefly: ATG_NURR1_TRANS: Attagene TRANS-FACTORIAL HepG2 Assay for human Nuclear Receptor Related Protein 1 (NURR1) (AID 2282985). Particulars: HepG2 Attagene TRANS reporter, mRNA readout. The gist of the method: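 HepG2 cells transiently transfected with GAL4-UAS reporter units and chimeric NR-Gal4 constructs; chemical exposure 24 h. Reporter mRNA quantified by RT-PCR, fluorescent labelling and capillary electrophoresis; gain of signal fitted relative to DMSO baseline.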

The target in assay [4] is human RAR-related Orphan Receptor beta (RORb), RORB (gene 6096) (UniProt Q92753). Briefly: ATG_RORb_TRANS: Attagene TRANS-FACTORIAL HepG2 Assay for human RAR-related Orphan Receptor beta (RORb) (AID 2283010). Summed up: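 HepG2 cells were transiently transfected with multiplexed GAL4-UAS reporter units expressing chimeric nuclear receptor–GAL4 proteins, then dosed for 24 h. Reporter mRNA was quantified by RT-PCR with fluorescent labelling and capillary electrophoresis; gain of signal was fitted relative to DMSO.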

Assay [5] in a line: ACEA_ER_AUC_viability: ACEA Biosciences xCELLigence Real-Time Cell Analysis on Estrogen Receptor Agonism for Viability (AID 2283782).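 Also: continuous compound exposure with impedance area under curve over 80 h; hit means loss of impedance signal meaning reduced cell growth or viability.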 Summed up: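 T-47D human breast cells in phenol red-free RPMI1640 with 10% charcoal-stripped FBS were dosed with an 8-point 1:4 dilution series from 100 uM top final concentration, in duplicate. Impedance-based growth was followed for 80 h; AUC analysed versus DMSO.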

Assay [6] has as its target human Peroxisome Proliferator-activated Receptor alpha (PPARa), PPARA (gene 5465) (UniProt Q07869). Briefly: ATG_PPARa_TRANS: Attagene TRANS-FACTORIAL HepG2 Assay for human Peroxisome Proliferator-activated Receptor alpha (PPARa) (AID 2283001).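 As to AC50: potency for gain of reporter signal over DMSO so agonist or activator.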 The gist of the method: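 HepG2 cells transiently transfected with multiplexed GAL4-UAS reporter units and chimeric NR-Gal4 constructs were dosed for 24 h. Reporter mRNA was measured by RT-PCR with fluorescent labelling and capillary electrophoresis; gain of signal fitted against DMSO.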

In assay [7] the target is human Peroxisome Proliferator-activated Receptor delta (PPARd), PPARD (gene 5467) (UniProt Q03181). The assay can be described thus: ATG_PPARd_TRANS: Attagene TRANS-FACTORIAL HepG2 Assay for human Peroxisome Proliferator-activated Receptor delta (PPARd) (AID 2283002). Summed up:
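Multiplexed trans-activation format: HepG2 liver cells expressing exogenous NR-Gal4 chimeras and GAL4-UAS reporters were exposed for 24 h. Reporter mRNA was detected by RT-PCR with capillary electrophoresis fluorescence; activity fitted as gain of signal relative to DMSO.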

Assay [8] deals with human Thyroid Receptor alpha (THRa1), THRA (gene 7067) (UniProt P10827). Briefly: ATG_THRa1_TRANS: Attagene TRANS-FACTORIAL HepG2 Assay for human Thyroid Receptor alpha (THRa1) (AID 2283014). The gist of the method: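 HepG2 cells transiently transfected with chimeric NR-Gal4 and GAL4-UAS reporter units, dosed 24 h. Reporter mRNA quantified by RT-PCR, fluorescent labeling, HpaI digestion and capillary electrophoresis; gain-of-signal fit versus DMSO.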
human Thyroid Receptor alpha (THRa1), THRA (gene 7067), sequence (P10827 whole entry, looked up, the tested form may be a part): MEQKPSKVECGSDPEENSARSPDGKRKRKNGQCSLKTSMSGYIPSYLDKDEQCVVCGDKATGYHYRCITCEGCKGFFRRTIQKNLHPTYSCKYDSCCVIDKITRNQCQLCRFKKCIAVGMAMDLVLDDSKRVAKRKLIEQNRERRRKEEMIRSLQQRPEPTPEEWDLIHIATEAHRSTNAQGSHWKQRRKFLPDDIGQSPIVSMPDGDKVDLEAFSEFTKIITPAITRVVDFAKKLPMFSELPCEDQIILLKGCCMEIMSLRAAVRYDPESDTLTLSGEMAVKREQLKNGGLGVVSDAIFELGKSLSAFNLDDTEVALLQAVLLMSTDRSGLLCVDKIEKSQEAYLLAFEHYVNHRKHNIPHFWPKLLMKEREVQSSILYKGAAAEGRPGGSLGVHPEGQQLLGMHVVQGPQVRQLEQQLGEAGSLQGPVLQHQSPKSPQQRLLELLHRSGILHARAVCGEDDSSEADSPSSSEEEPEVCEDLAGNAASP

Assay [9] can be described thus: TOX21_p53_BLA_p3_viability: Viability Assessment in the Tox21 HCT-116 p53 Agonism Beta-lactamase Assay, Phase 3 (AID 2283593).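 Also: cells exposed to compound for 16 h before reading.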 Summed up: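 HCT-116 cells (4000/well) rested 5 h at 37C, then got DMSO compounds by pin tool (217-fold dilution) for 16 h at 37C, 5% CO2. After the bla read, CellTiter-Glo was added and luminescence read at 30 min, room temperature.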
Assay [10] in a line: TOX21_p53_BLA_p4_viability: Viability Assessment in the Tox21 HCT-116 p53 Agonism Beta-lactamase Assay, Phase 4 (AID 2283597).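 Also: hits lower the luminescence signal meaning cytotoxicity.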 Summed up: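 HCT-116 p53-bla cells, 4000/well, dosed after 5 h attachment and incubated 16 h at 37 °C, 5% CO2. Viability from CellTiter-Glo ATP luminescence after 30 min at room temperature, taken after the beta-lactamase read; loss of signal indicates cytotoxicity.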

Assay [11] has as its target Bile acid receptor (Homo sapiens) (UniProt Q96RI1). Briefly: ATG_IR1_CIS: Attagene CIS-FACTORIAL HepG2 Assay for human Nuclear Receptor Subfamily 1 Group H Member 4 (NR1H4), IR1 submotif (AID 2282946; active = hit-call score of the fitted dose curve at least 0.9, where 1 is the maximum; inactive = score below 0.9). Particulars: IR1 reporter transcription, actives raise or lower the signal. Summed up: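 Transient MRTU transfection, HepG2; 24 h dosing; RNA → RT-PCR → 6-FAM primer extension → HpaI digest → capillary electrophoresis fluorescence. Gain/loss of signal fitted relative to DMSO.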

The target of assay [12] is Hypoxia-inducible factor 1-alpha (Homo sapiens) (UniProt Q16665). The assay can be described thus: ATG_HIF1a_CIS: Attagene CIS-FACTORIAL HepG2 Assay for human Hypoxia Inducible Factor 1 (HIF1A) (AID 2282951; active = hit-call score of the fitted dose curve at least 0.9, where 1 is the maximum; inactive = score below 0.9). Particulars: HepG2 Attagene cis-factorial HIF1a reporter transcription; actives raise or lower the signal. The gist of the method: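 Transient MRTU transfection of human HepG2 liver cells, 24 h compound treatment, then total RNA isolation, oligo(dT) reverse transcription, PCR amplification, fluorescent labelling and capillary electrophoresis of reporter fragments. Gain or loss relative to DMSO.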
Hypoxia-inducible factor 1-alpha (Homo sapiens), sequence (Q16665 whole entry, looked up, the tested form may be a part): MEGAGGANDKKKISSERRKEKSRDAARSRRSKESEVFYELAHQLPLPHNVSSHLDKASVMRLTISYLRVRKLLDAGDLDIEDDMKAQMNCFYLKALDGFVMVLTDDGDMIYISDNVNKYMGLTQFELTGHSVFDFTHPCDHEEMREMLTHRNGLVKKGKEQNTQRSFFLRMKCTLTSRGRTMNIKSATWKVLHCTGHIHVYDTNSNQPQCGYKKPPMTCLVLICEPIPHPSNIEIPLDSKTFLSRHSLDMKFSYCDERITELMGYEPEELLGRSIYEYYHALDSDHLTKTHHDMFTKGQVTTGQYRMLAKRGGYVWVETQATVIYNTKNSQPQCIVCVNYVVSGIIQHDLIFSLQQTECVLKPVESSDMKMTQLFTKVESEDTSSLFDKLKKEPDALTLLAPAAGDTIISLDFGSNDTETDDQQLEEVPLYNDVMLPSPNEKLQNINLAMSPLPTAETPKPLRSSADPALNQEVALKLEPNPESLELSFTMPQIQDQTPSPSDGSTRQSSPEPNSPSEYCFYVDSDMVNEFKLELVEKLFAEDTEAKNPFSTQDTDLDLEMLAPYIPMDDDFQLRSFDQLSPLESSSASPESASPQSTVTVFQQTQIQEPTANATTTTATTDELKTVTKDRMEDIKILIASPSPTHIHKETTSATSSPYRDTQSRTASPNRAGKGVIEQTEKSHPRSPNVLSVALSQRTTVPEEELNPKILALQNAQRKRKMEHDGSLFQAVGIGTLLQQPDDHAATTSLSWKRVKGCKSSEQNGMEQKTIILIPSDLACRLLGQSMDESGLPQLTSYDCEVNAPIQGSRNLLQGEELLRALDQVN

The nature of assay [13]: ATG_PPRE_CIS: Attagene CIS-FACTORIAL HepG2 Assay for human Peroxisome Proliferator-activated Response Element (PPRE) (AID 2282958; active = hit-call score of the fitted dose curve at least 0.9, where 1 is the maximum; inactive = score below 0.9). Particulars: HepG2 PPRE cis-element reporter, Attagene transcription factor profiling; actives raise or lower the signal. Summed up: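 HepG2, transient MRTU transfection (cis promoter elements, endogenous TFs). 24 h dosing. RNA → oligo(dT) RT → PCR → 6-FAM primer extension → HpaI digest → CE. Bidirectional fit vs DMSO.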

Assay [14] addresses Bile acid receptor (Homo sapiens) (UniProt Q96RI1). The assay can be described thus: ATG_FXR_TRANS: Attagene TRANS-FACTORIAL HepG2 Assay for Farnesoid X Receptor (FXR) (AID 2282979).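 Also: hits raise reporter mRNA above DMSO so AC50 marks FXR activation.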 Particulars: HepG2 Attagene TRANS FXR-GAL4 reporter transcription. The gist of the method: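 HepG2 cells were transiently transfected with GAL4-UAS reporters driven by chimeric NR-Gal4 proteins and dosed for 24 h. Reporter mRNA was quantified by RT-PCR, fluorescent labelling, HpaI digestion and capillary electrophoresis, with gain of signal scored versus DMSO.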

The target of assay [15] is Peroxisome proliferator-activated receptor gamma (Homo sapiens) (UniProt P37231). Briefly: ATG_PPARg_TRANS: Attagene TRANS-FACTORIAL HepG2 Assay for human Peroxisome Proliferator-activated Receptor-gamma (PPARg) (AID 2283007). Summed up:
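Transient transfection of HepG2 with GAL4-UAS-driven reporter units; chemical dosing 24 h; total RNA → oligo(dT) RT → PCR with reporter primers → 6-FAM primer extension → HpaI digest 2 h 37 C → capillary electrophoresis. Positive direction vs DMSO.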

A short description of assay [16]: ATG_GAL4_TRANS: Attagene TRANS-FACTORIAL HepG2 Assay for GAL4 (Internal Marker) (AID 2282976). Particulars: HepG2 Attagene TRANS GAL4 internal marker reporter. Summed up:
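Background-control readout: GAL4-UAS reporter transcript in transiently transfected HepG2 cells after 24 h compound exposure. Measured by RT-PCR, 6-FAM primer extension, HpaI digest and capillary electrophoresis; gain-of-signal fit versus DMSO.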

For assay [17], the target named is human RAR-related Orphan Receptor gamma (RORg), RORC (gene 6097) (UniProt P51449). The assay can be described thus: ATG_RORg_TRANS: Attagene TRANS-FACTORIAL HepG2 Assay for human RAR-related Orphan Receptor gamma (RORg) (AID 2283011). The gist of the method: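 HepG2 cells transiently transfected with GAL4-UAS reporter units and chimeric RORg-Gal4 construct; after 24 h chemical exposure, reporter mRNA measured by RT-PCR with fluorescent capillary electrophoresis, gain of signal fitted against DMSO.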

Assay [18] deals with human Vitamin D Receptor (VDR), VDR (gene 7421) (UniProt P11473). Briefly: ATG_VDR_TRANS: Attagene TRANS-FACTORIAL HepG2 Assay for human Vitamin D Receptor (VDR) (AID 2283022). The gist of the method:
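HepG2 cells were transiently transfected with GAL4-UAS reporter units and a chimeric VDR-Gal4 construct, then dosed for 24 hours. Reporter mRNA was quantified by RT-PCR, fluorescent labeling, HpaI digestion and capillary electrophoresis; gain of signal analysed vs DMSO.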

Assay [19] deals with Nuclear receptor subfamily 1 group I member 3 (Homo sapiens) (UniProt Q14994). The assay can be described thus: ATG_CAR_TRANS: Attagene TRANS-FACTORIAL HepG2 Assay for human Constitutive Androstane Receptor (CAR) (AID 2282969).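 Also: activators raise reporter mRNA above DMSO so AC50 marks induction.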 Particulars: HepG2 Attagene TRANS-FACTORIAL CAR reporter. The gist of the method: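 HepG2 cells transiently transfected with multiplexed GAL4-UAS reporter units expressing chimeric NR-Gal4 proteins; compound exposure 24 h. Reporter mRNA measured by RT-PCR, 6-FAM labelling, HpaI digestion and capillary electrophoresis; gain-of-signal fitted against DMSO baseline.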

Inconclusive results are not listed. Calls of active or inactive are those of the source. The calls were made as follows, unless noted: active = hit-call score of the fitted dose curve at least 0.9, where 1 is the maximum; inconclusive = response in the unintended direction; inactive = score below 0.9.

Nuclear receptor subfamily 4 group A member 2 (Homo sapiens), sequence (P43354 whole entry, looked up, the tested form may be a part): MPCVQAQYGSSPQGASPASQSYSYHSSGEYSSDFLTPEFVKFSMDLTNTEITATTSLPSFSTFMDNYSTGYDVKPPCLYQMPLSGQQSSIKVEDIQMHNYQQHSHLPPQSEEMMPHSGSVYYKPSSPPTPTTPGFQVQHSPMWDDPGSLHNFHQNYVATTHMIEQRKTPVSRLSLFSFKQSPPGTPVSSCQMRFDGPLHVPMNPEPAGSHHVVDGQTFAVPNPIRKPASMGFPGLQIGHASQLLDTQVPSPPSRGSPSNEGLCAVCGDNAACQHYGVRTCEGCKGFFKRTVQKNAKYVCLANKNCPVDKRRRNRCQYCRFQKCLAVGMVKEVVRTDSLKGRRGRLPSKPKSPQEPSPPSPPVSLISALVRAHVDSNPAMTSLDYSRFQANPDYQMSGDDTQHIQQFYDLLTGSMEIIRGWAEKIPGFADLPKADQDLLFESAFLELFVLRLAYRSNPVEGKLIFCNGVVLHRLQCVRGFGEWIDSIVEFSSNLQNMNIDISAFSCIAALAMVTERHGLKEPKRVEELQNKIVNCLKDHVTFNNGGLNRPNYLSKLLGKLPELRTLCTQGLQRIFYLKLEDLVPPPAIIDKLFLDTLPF
Oxysterols receptor LXR-alpha (Homo sapiens), sequence (Q13133 whole entry, looked up, the tested form may be a part): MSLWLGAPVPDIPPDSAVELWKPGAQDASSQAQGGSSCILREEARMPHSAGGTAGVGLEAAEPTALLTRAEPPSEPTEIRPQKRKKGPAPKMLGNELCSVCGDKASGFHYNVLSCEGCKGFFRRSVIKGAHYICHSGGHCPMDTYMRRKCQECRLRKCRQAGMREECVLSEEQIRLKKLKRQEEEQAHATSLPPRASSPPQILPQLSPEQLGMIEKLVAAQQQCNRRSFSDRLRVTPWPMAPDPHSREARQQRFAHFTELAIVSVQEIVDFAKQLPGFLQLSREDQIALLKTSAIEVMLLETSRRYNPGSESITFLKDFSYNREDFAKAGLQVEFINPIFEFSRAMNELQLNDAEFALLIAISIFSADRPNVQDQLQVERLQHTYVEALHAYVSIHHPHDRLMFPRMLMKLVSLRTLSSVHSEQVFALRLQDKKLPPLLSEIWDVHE
Bile acid receptor (Homo sapiens), sequence (Q96RI1 whole entry, looked up, the tested form may be a part): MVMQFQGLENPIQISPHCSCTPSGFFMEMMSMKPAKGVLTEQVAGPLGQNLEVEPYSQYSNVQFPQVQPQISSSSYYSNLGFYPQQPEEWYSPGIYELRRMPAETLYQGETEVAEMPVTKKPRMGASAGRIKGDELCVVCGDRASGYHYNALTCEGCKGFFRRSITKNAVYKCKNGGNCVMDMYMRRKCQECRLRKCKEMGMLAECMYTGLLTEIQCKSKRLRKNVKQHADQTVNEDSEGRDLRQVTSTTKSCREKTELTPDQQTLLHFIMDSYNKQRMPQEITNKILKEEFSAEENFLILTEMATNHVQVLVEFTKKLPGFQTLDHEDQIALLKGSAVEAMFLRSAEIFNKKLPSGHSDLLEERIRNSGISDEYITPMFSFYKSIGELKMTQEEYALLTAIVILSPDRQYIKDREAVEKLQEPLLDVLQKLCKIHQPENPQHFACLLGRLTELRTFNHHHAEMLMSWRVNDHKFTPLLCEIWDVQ
human Peroxisome Proliferator-activated Receptor alpha (PPARa), PPARA (gene 5465), sequence (Q07869 whole entry, looked up, the tested form may be a part): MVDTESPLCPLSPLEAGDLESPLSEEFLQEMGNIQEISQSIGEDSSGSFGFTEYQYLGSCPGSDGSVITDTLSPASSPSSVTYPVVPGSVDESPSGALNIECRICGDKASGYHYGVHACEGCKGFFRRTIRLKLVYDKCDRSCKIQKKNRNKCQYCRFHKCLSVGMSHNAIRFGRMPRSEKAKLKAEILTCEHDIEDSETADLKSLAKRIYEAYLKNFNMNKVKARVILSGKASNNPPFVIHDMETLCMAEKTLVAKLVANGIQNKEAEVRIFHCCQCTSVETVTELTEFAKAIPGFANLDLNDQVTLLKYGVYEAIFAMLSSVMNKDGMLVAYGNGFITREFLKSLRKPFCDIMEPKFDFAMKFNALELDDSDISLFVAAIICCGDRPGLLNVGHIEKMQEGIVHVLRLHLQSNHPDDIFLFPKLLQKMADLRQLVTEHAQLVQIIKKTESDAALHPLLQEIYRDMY
human Peroxisome Proliferator-activated Receptor delta (PPARd), PPARD (gene 5467), sequence (Q03181 whole entry, looked up, the tested form may be a part): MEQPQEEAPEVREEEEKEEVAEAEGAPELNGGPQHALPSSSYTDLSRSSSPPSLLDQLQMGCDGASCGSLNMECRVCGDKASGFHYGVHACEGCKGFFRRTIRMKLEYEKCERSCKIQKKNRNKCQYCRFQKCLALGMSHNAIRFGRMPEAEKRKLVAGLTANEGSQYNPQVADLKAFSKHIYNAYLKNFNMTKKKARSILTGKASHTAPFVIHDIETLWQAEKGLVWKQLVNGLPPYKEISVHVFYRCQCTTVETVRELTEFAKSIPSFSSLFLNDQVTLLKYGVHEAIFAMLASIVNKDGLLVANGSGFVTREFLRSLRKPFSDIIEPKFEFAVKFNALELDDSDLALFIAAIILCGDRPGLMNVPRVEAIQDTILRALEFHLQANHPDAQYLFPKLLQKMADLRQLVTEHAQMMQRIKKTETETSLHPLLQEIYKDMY
Peroxisome proliferator-activated receptor gamma (Homo sapiens), sequence (P37231 whole entry, looked up, the tested form may be a part): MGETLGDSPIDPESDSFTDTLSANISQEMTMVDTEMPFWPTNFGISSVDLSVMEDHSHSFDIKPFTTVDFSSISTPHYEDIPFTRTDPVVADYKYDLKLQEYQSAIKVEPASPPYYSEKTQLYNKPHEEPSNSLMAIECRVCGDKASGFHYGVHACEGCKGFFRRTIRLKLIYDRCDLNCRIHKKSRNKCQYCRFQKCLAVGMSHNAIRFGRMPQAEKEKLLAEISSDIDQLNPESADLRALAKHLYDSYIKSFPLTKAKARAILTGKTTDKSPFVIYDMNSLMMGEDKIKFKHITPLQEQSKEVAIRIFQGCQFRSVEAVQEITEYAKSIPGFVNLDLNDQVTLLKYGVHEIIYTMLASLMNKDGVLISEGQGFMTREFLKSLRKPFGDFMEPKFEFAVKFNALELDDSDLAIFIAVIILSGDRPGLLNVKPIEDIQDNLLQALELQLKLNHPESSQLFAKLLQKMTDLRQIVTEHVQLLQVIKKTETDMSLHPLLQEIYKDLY
human Vitamin D Receptor (VDR), VDR (gene 7421), sequence (P11473 whole entry, looked up, the tested form may be a part): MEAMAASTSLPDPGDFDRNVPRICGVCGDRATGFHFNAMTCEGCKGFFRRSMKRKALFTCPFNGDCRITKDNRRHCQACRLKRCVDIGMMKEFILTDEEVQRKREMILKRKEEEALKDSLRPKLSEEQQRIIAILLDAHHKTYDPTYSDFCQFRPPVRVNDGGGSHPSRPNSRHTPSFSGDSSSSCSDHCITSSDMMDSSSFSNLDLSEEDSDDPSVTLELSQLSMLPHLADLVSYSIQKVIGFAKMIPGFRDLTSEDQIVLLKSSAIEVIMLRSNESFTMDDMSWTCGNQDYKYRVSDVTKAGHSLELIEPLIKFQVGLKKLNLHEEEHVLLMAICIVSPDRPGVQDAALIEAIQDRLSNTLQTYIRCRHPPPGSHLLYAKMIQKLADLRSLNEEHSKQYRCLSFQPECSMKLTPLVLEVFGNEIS

As to `F[B-](F)(F)F`, the result in [1], in assay [2], in assay [3], in assay [4] and in assay [5] was inactive.
As for `C[C@H]1C[C@H]2[C@@H]3CCC4=CC(=O)C=C[C@]4(C)[C@@]3(F)[C@@H](O)C[C@]2(C)[C@@]1(O)C(=O)CO`, the outcome in assay [1], in [3], in [6], in assay [7], in assay [8] and in assay [9] was inactive. Besides, in assay [10], the result was inactive.
The AC50 is the concentration at which the activity in the assay is half-maximal. For `Oc1ccc(Cl)cc1C1CCCC1`, the AC50 in assay [11] is 57.8 µM (active); in assay [14], 18.5 µM (active); in assay [3] it was 8.65 µM (active); in [6] it was 39.1 µM (active); in [15] it was 33.4 µM (active); in assay [10] it was 66.6 µM (active). Moreover, the molecule was classed as inactive in assay [12], in [13], in [2], in assay [7], in assay [8] and in assay [9].
`COC(OC)C(C)c1ccccc1` (stereo not drawn): the call in assay [12], in [13], in [16], in assay [7], in [17] and in assay [8] was inactive. In addition, the call in assay [18] and in [10] was inactive. In addition, the concentration at half-maximal activity (AC50) in assay [5] is 20.7 µM (active).
In the case of `CN1CCCC1`, the molecule was classed as inactive in assay [11], in assay [19], in assay [16], in assay [14], in [2] and in [3]. Further, the outcome in assay [6], in [17], in [8], in [9] and in assay [5] was inactive.
Take `CC/C=C\CC1=C(C)CCC1=O`: the outcome in assay [12], in [19], in assay [1], in [2], in assay [6] and in assay [18] was inactive. Moreover, the molecule was classed as inactive in assay [9]. The concentration at half-maximal activity (AC50) in assay [15] is 23.9 µM (active); in [5], 92.5 µM (active).
